# Measured values: PubChem BioAssay (NCI)
# Values joined by “and” are separate entries in the source; they are usually repeats but may differ in a detail not shown here. Equal entries are not always repeated. Compounds without any hit were thinned out: in the full panel of roughly 83,000, 20% have a hit.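 Treatment: one concentration, 48 hours, 96-well format. Scoring: percent growth, with anything below 10 considered active.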 Active and inactive are the calls of the source.
# Tested on: HOP-92 NSCLC
# Assay: NCI-60 one-dose screen, 48 h (100 = growth as untreated, 0 = no growth, -100 = all killed)
# Settings: 10 µM
# Procedure: Growth inhibition of the HOP-92 human Non-Small Cell Lung tumor cell line is measured as a screen for anti-cancer activity. Cells are grown in 96 well plates and exposed to the test compound for 48 hours. Compounds are tested at a single concentration, which is 10^-5 M for most compounds. The reported endpoint is percent growth (GI% or GIPRCNT), where numbers from 0 - 100% represent growth inhibition, and numbers from -100% - 0 represent cell death. For example, a value of 40 represents 60% growth inhibition. A value of 0 means no net growth occurred over the course of the experiment. A value of -40 indicates 40% of cells at the beginning of the experiment died by the end of the experiment. A value of -100 means all cells are dead at the end of the experiment.
# NCI-60 Human Tumor Cell Lines Screen was performed using the standard one-dose NCI protocol, which is described in more detail at https://dtp.cancer.gov/discovery_development/nci-60/default.htm.
# Compounds with GIPRCNT values below 10 were considered active. Activity score was based on GIPRCNT using the following formula: […]
# Score is 0 for GIPRCNT values of 100 or above, 50 for GIPRCNT values of 0, and 100 for GIPRCNT values of -100.
row,Compound,growth
1,O=C(O)c1c(Cl)c(Cl)c(Cl)c(Cl)c1-c1c2cc(I)c(=O)c(I)c-2oc2c(I)c(O)c(I)cc12,125% (inactive) and 43.3% (inactive) and -9.83% (active)

# Same assay, conditions: 10 µM unless noted
row,Compound,growth
1,O=[N+]([O-])c1ccc2c(N=Nc3ccc4ccccc4c3O)c(O)cc(S(=O)(=O)O)c2c1,101% (inactive)
2,O=C(Nc1ccccc1)Oc1c(Cl)c(Cl)c(Cl)c(Cl)c1Cl,74.9% (inactive) and 63.8% (inactive)
3,Cn1c2ccccc2c2nnc(N/N=C/c3ccccn3)nc21,14.5% (inactive)
4,CN(C)C(=O)c1ccc(SC(=S)NCc2ccccc2)cc1,-10.3% [100 µM] (active)
5,O=C1c2ccccc2C(=O)c2sc(Nc3cccc(Cl)c3)nc21,65.2% (inactive)
6,Nc1ccc(SSc2ccc(N)cc2)cc1,103% (inactive)
7,CN(C)c1ccc(/C=N/N=C(\C#N)[S][Sn]([Cl])([c]2ccccc2)[c]2ccccc2)cc1,-15.6% (active)
8,S=C(N/N=C/c1ccccn1)Nc1ccccn1,-2.58% (active)
9,COc1cc(/C=C/C(C)=O)ccc1O,73.3% (inactive)
10,NC1=CC(=O)c2ccccc2C1=O,91.4% (inactive)
11,CC(=O)ON=C1C=CC(=C(C#N)c2ccccc2)C=C1,33.1% (inactive)
12,CCC1OC(OC)C=CC1=O (stereo not given),90.1% (inactive)
13,O=Nc1ccccc1N=O,107% (inactive)
14,Oc1ccc(/C=N/NC(=S)Nc2ccccc2)nc1,-0.553% (active)
15,CN=C(N)N/N=C(\C)c1ccc2c(c1)Cc1cc(/C(C)=N/NC(N)=NC)ccc1-2,13.5% (inactive)
16,COC(=O)Nc1nc2ccc(C(=O)c3ccccc3)cc2[nH]1,65.7% (inactive) and 41.8% (inactive) and 35.3% (inactive)
17,N#CSCc1ccc(CSC#N)c(Cl)c1,4.78% (active)
18,O=C(/C=C\c1ccccc1)N1c2ccccc2CC1c1c[nH]c2ccccc12 (stereo not given),47.5% (inactive)
19,Oc1c(Br)c(Br)c(O)c(Br)c1Br,142% (inactive)

row,Compound,growth
1,CCCCCCC(C)c1ccccc1O (stereo not given) (tested in a mixture with another compound),69.1% (inactive)
2,CCCCCCCCCCCCCCCCOP(=O)([O-])OCC[N+](C)(C)C,-24.8% (active)
3,O=C1C=CC(=O)N1C1c2ccccc2-c2ccccc21,67.5% (inactive)
4,Cc1cc2nc(CS)[nH]c2cc1C,88.9% (inactive)
5,C[n+]1c(/C=C/c2ccc([N+](=O)[O-])cc2)ccc2ccccc21,110% (inactive)
6,N#CC1C(=O)SC2c3ccccc3C(=O)c3ccccc3C12 (stereo not given),71.8% (inactive)
7,CN1c2ccccc2C(C)(C)C12C=Cc1cc(O)ccc1O2 (stereo not given),-6.47% (active)
8,Oc1c(Cl)c2ccccc2c2ccccc12,109% (inactive)
9,COC(=O)[C@@]12OC[C@]34[C@H]([C@@H](O)[C@@H]1O)[C@@]1(C)[C@H](O)C(=O)C=C(C)[C@@H]1C[C@H]3OC(=O)C(OC(C)=O)[C@@H]24 (stereo not given in full),-44.2% (active)
10,O=C(CC1(O)C(=O)Nc2c(Cl)ccc(Cl)c21)c1ccc(Cl)cc1Cl (stereo not given),92.5% (inactive)
11,Cc1cc(N)c2ccccc2[n+]1CCCCCCCCCC[n+]1c(C)cc(N)c2ccccc21,-22.2% (active) and 7.42% (active)
12,O=C(Nc1cccc(Br)c1)Oc1ccc(Cl)c2cccnc12,40.7% [100 µM] (inactive)
13,CNC(=O)N/N=C/c1ccc([N+](=O)[O-])o1,101% (inactive)
14,CC1OC2CC(=O)OC2C2=C1C(=O)c1c(O)cccc1C2=O (stereo not given),-92% (active)
15,C/C=C1\SC(=S)NC1=O,94.2% (inactive)
16,O=C(/C=C\c1cc(Br)ccc1O)/C=C/c1cc(Br)ccc1O,-40.1% (active)
17,N#CSCc1c(Cl)cccc1Cl,53.7% (inactive)
18,Cc1ccc(NS(=O)(=O)c2ccc(C)cc2)cc1,100% (inactive) and 96.7% (inactive)
19,N#CSCC(=O)c1ccc(Cl)cc1,-3.98% (active)

# Same assay, conditions: 100 µM
row,Compound,growth
1,O=C(O)c1c(Cl)c(Cl)c(Cl)c(Cl)c1-c1c2cc(I)c(=O)c(I)c-2oc2c(I)c(O)c(I)cc12,-22.3% (active)
